Experimental data: paper PMC4336329 (PLoS ONE, 2015)
The whole screen tested about 310,000 compounds, of which about 14,000 (4.5%) showed an effect of 50% or more. Effects have a minus sign here. The list comes from a sample in which strong results are over-represented; it also holds similar structures and randomly drawn compounds.

molecular target: human ether-à-go-go-related gene (hERG) potassium channel (human, UniProt Q12809); assay: primary screen, population patch clamp on CHO cells stably expressing hERG; higher = less effect of the substance
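Note: peak tail current of the secondary pulse compared with the same well before compound.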

Chain of human ether-à-go-go-related gene (hERG) potassium channel (Q12809 whole entry, looked up): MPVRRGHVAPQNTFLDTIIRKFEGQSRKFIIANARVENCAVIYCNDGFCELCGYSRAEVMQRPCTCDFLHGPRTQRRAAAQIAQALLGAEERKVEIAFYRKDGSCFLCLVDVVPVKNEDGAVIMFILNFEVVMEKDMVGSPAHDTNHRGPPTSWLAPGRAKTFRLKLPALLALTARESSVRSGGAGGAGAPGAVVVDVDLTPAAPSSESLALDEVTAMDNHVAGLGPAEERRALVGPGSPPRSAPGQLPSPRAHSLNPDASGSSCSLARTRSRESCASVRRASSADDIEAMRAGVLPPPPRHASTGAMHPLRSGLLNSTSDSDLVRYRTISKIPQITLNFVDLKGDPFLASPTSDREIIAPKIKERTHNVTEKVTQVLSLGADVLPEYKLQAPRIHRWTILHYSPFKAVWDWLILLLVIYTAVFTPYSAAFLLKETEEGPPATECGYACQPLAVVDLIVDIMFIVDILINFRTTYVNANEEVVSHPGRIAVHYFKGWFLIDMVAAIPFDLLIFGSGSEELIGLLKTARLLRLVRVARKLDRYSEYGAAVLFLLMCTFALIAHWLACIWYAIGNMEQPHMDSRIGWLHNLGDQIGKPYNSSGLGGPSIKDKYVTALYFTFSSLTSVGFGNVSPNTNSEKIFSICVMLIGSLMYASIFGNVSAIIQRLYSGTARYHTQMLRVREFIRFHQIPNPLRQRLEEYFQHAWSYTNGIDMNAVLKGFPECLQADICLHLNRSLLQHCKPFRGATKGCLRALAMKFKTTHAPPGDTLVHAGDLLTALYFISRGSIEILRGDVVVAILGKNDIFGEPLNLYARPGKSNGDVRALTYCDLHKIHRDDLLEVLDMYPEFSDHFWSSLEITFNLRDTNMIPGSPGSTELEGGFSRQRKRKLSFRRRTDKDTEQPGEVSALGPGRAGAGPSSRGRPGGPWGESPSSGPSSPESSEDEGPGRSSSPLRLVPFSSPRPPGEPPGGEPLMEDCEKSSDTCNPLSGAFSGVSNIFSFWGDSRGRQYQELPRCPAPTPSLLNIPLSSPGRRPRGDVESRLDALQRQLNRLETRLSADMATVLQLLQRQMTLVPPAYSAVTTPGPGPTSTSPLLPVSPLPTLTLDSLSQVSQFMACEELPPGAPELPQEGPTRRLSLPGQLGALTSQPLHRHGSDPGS

SMILES	hERG current change (%, negative = inhibition) at 10uM [%]
Br.N=c1n(CCc2ccccc2)c2ccccc2n1Cc1ccccc1F	-62.6
CC(C)(C)P(=O)(c1ccncc1)N1CCCC1 (stereo not shown)	2.14
CN1CCN(C(=O)C2CCCN(c3ncnc4c3nc3n4CCCCC3)C2)CC1 (stereo not shown)	1.36
O=C(NC(=S)Nc1ccccc1N1CCCC1)c1cccs1	7.27
O=C(Nc1ccccn1)C1CCN(S(=O)(=O)c2ccc3c(c2)OCCO3)CC1	-11.5
CCOC(=O)C1CCCN(c2c(C(=O)c3ccccc3)cnc3ccccc23)C1 (stereo not shown)	-26.5
c1ccc(-c2nnc(C(c3ccccc3)c3ccccc3)o2)cc1	6.86
CCC(C)NC(=O)CSc1nc2c(sc3ccccc32)c(=O)n1CCCN1CCOCC1 (stereo not shown)	-53.4
O=C(C[n+]1ccccc1)N1c2ccccc2Sc2ccccc21.[Cl-]	20.7
Nc1nc(CN2CCc3ccccc3C2)nc(Nc2ccccc2)n1	-51
Cc1occc1C(=O)N(C)CC1CCCN(CCc2ccccc2F)C1 (stereo not shown)	-51.1
COc1ccc(CCNC(=O)c2nonc2N)cc1	-15.8
Cc1ccc(S(=O)(=O)N2CCOCC2)cc1C(=O)N1CC(C)OC(C)C1 (stereo not shown)	15.1
O=C(O)c1ccc(NC(=O)c2cccc(C(=O)Nc3ccc(C(=O)O)cc3)c2)cc1	7.31
Cl.OC(CN1CCCCCC1)CN(c1ccccc1)c1ccccc1 (stereo not shown)	-71.8
Cn1c(N)c(C(=O)COC(=O)/C=C/c2ccc(F)cc2)c(=O)n(C)c1=O	-51.8
Cc1cc(Cl)ccc1OCC(=O)NNC(=O)c1ccco1	8.38
N=C1C(c2ccc(Br)cc2)=C(O)C2CCc3ccccc3N12 (stereo not shown)	-30.5
Cc1ccc(S(=O)(=O)c2c(C)nn(C(C)(C)C)c2OC(=O)c2ccc(Br)o2)cc1	7.32
CCCCOc1ccc(NC(=O)CN2CCN(CC)CC2)cc1.Cl	-15.9
CCC(=O)OC1(C)C(=O)C2=COC(c3ccc(OC)cc3)=CC2=C(Br)C1=O (stereo not shown)	1.2
O=C(Nc1ccccc1)C1=C[C@@H](c2coc3ccccc3c2=O)C[C@@H](OCCCCO)O1	-41.1

SMILES	hERG current change (%, negative = inhibition) at 10uM [%]
Cl.O=C(c1ccccc1)c1coc2ccc(O)c(CN3CCOCC3)c12	-60.7
Oc1ccccc1-[n+]1c(-c2ccccc2)cc(-c2ccccc2)c(O)c1-c1ccccc1.[O-][Cl+3]([O-])([O-])[O-]	15.1
CCOc1c(CNCCCSc2nc(C)cc(C)n2)cccc1OC.Cl	-11.1
c1ccc(-c2nc3ccccn3c2NCc2ccc3c(c2)OCO3)cc1	-36.1
COc1ccc2c(-c3ccccc3)cc(SCC(=O)N(C)C)nc2c1	-22.9
O=C(CCc1ccccn1)NC1CCCc2c1cnn2-c1ccc(F)cc1F (stereo not shown)	3.18
Cc1cc(C)n2nc(C(=O)OCC(=O)N3CC(C)CC(C)C3)nc2n1 (stereo not shown)	15.4
Cc1cc(N/N=C/c2ccco2)c2ccccc2n1	16.6
CC(=O)NC(Cc1c[nH]c2ccccc12)C(=O)NCc1ccco1 (stereo not shown)	12.5
C(=N\N=C\c1cccs1)/c1cccs1	-2.57
O=C1CSC(c2ccccn2)N1c1ccc(F)cc1F (stereo not shown)	-0.569
Cc1onc(-c2ccccc2)c1C(=O)NC(C)C1CCCO1 (stereo not shown)	10.5
Cc1cc(C(=O)OCC(=O)N2CCCC2)c2ccccc2n1	-9.04
O=C(C1CC(=O)N(c2ccc(F)cc2)C1)N1CCCCCC1 (stereo not shown)	-6.27
Cc1ccc(N=Nc2c(O)n(CN3CCOCC3)c3ccccc23)cc1	3.48
C=C[C@]1(C)C[C@@H](OC(=O)CSCCN(CC)CC)[C@]2(C)C(C)CC[C@]3(CCC(=O)[C@H]32)[C@@H](C)[C@@H]1O (stereo partly shown)	-61.9
O=C(NCCc1c[nH]c2ccccc12)/C(=C/c1ccco1)NC(=O)c1ccco1	-42.5
COc1ccc(-c2[nH]c(-c3ccc(F)cc3)nc2SCC(=O)NCc2ccco2)cc1OC	18.8
Cc1ccc(Cl)cc1NC(=O)CNCC(c1ccccc1)N(C)C.O=C(O)C(=O)O (stereo not shown)	-30.3
c1ccc2oc(C3=NNC(=NC4CC4)SC3)cc2c1	-58.5
COc1ccc(NC(=O)c2oc3ccccc3c2NC(=O)C2CCCO2)cc1OC (stereo not shown)	-17.8
COc1cc2c(cc1OC)CN(C(C)C(=O)N1CCc3ccccc31)CC2 (stereo not shown)	-14

SMILES	hERG current change (%, negative = inhibition) at 10uM [%]
CCN(CC)CCCn1c2c(c(SCC(=O)Nc3nc(C)cs3)nc1=O)CCC2	-42.6
CCCNC(=O)[C@H]1N2C(=O)c3c(ccc(OC)c3OC)C2SC1(C)C (stereo partly shown)	16.4
O=C(COC(=O)c1ccccc1Br)Nc1ccccc1F	-21
Cc1ccc(CS(=O)Cc2ccc(C(=O)NC3CCC(C)CC3)o2)cc1 (stereo not shown)	-51
COc1ccc(-c2nc(S(=O)(=O)c3ccc(C)cc3)c(N3CCCC3)o2)cc1	17.2
O=C(Nc1ccc(Cl)cc1)N1CCCN(Cc2ccccc2F)C1	-26.3
COc1cc(/C=N/N2CCN(c3ccc(Cl)cc3)CC2)cc(OC)c1OC(C)=O	9.63
CN1CCCC(CC2c3ccccc3Sc3ccccc32)C1.Cl.O (stereo not shown)	-52.9
Cc1cccc(COc2ccc(/C=C3/C(=O)N(C)C(=S)N3C)cc2)c1	15.7
CCOC(=O)N1CCN(c2ccc(F)cc2[N+](=O)[O-])CC1	-10.5
C=C[C@]1(C)C[C@@H](OC(=O)CSCCN(CC)CC)[C@]2(C)C(C)CC[C@]3(CCC(=O)[C@H]32)[C@@H](C)[C@@H]1O.O=C(O)/C=C/C(=O)O (stereo partly shown)	-68.3
COc1cccc(CN2CCN(Cc3nc(-c4cccs4)oc3C)CC2CCO)c1 (stereo not shown)	-57
Cc1nc2ccccc2c(=O)n1/N=C/c1ccccn1	-3.77
Cc1nc(NCc2ccc3c(c2)OCO3)c2nnn(Cc3ccccc3)c2n1	-13.9
CC(C)(C)c1cc(C(c2cccnc2)N2CCN(CCO)CC2)cc(C(C)(C)C)c1O (stereo not shown)	-53.8
COc1ccc(Cl)cc1C(=O)OCC(=O)Nc1cccnc1Cl	15.8
CC(C)NC(=O)Cn1nc(C(F)(F)F)c2c1CCC2	7.42
COCCNC(=S)N1CCN(C(c2ccccc2)c2ccccc2)CC1	-10.1
Br.CCOC(=O)CN1C2=NCCCN2c2ccccc21	2.95
C#CCOCCOCCOCCNc1nc(N2CCN(C(=O)[C@H]([C@@H](C)CC)n3cc([C@@H](N)Cc4ccc(O)cc4)nn3)CC2)nc(N2CCN(C(=O)[C@H]([C@@H](C)CC)n3cc([C@@H](N)CC(C)C)nn3)CC2)n1.Cl	0.378
COc1ccc(Cc2nc3ccc(C(=O)N4CCCCC4CCO)cc3o2)cc1 (stereo not shown)	4.93
CCOc1cc(/C=C(/C#N)c2nc3ccccc3[nH]2)ccc1OCc1ccc(C(=O)O)o1	3.75

SMILES	hERG current change (%, negative = inhibition) at 10uM [%]
Cc1ccsc1C(=O)C1CCCN(Cc2cccn2-c2ccccn2)C1 (stereo not shown)	-75.8
COc1ccc2oc(C(=O)OCc3nnc(-c4ccccc4)o3)c(C)c2c1	19.8
COc1ccccc1Nc1nc(N)nc(CN(C)C2CCCCC2)n1	-35.8
O=C(/C=C/c1ccc(Br)cc1)NC1CCCCCC1	-4.17
CCOC(=O)c1cnc(-n2nc(C)cc2C)nc1NCCO	10.5
O=C(NCCCCc1ccccc1)c1cccc(Br)c1	-3.79
O=c1cc(CN2CCN(Cc3ccc(F)cc3)C(CCO)C2)[nH]c2ccccc12 (stereo not shown)	-61.2
COc1ccc(S(=O)(=O)N2CCC(C(=O)NCc3cccc(OC)c3)CC2)cc1	-17.4
COCCNC(=O)c1cc2c(=O)n3cccc(C)c3nc2n(Cc2ccncc2)c1=N	-70
CCc1noc(C)c1C(=O)NC1CC(C)(C)Cc2c1cnn2-c1ccccc1 (stereo not shown)	5.9
CN1CCN(C(=O)CCN2C(=O)/C(=C/c3ccccc3Cl)SC2=S)CC1	9.65
Cc1ccc(Cl)cc1N1CCN(C(=O)c2cc3c(=O)[nH]c4ccccc4c3n2C)CC1	8.91
Cc1noc(C)c1S(=O)(=O)Nc1ccc(C(=O)N2CCC(C)CC2)cc1	-4.35
COc1ccc(C2/C(=C(/O)c3ccc(C)cc3)C(=O)C(=O)N2C)cc1 (stereo not shown)	-2.36
O=C(c1cc(Cl)ccc1Cl)N1CCN(Cc2ccccc2)CC1	5.54
CCOC(=O)C1CCN(C(=O)c2ccc(OCC(=O)Nc3ccc(OCC)cc3)c(OC)c2)CC1	-19.5
Cc1ccc(N(CC(O)CN2CCCCC2)S(=O)(=O)c2ccccc2)cc1 (stereo not shown)	-68
CC[n+]1c(/C=C/Nc2ccccc2)sc2ccccc21.[I-]	-72.2
O=C(NCc1ccncc1)C1CCCN(S(=O)(=O)c2cc(Cl)ccc2Cl)C1 (stereo not shown)	-61.2
